Inconclusive results are not listed. Active and inactive are the calls of the source. Rule for the calls: active = hit-call score of the fitted dose curve at least 0.9, where 1 is the maximum; inconclusive = response in the unintended direction; inactive = score below 0.9.

Test [1] has as its target human Constitutive Androstane Receptor (CAR), NR1I3 (gene 9970) (UniProt Q14994). Kind of test: NVS_NR_hCAR_Antagonist: NovaScreen (NVS) Nuclear Receptor Binding Assay for human Constitutive Androstane Receptor Antagonism (CAR) (AID 2283344). The method, boiled down: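 Single 25 uM duplicate primary screen, with concentration-series follow-up on actives. Cell-free binding format run in antagonist mode, TR-FRET signal taken 1 h post-dose; activity is signal loss relative to DMSO.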

For test [2], the target named is bovine Estrogen Receptor (ER), ESR1 (gene 407238) (UniProt P49884). Kind of test: NVS_NR_bER: NovaScreen (NVS) Nuclear Receptor Binding Assay for bovine Estrogen Receptor (ER) (AID 2283345).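 Note: actives lower the bound radioligand count which means they displace the ER ligand.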 The method, boiled down:
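Bovine uterine membranes; tritiated or iodinated radioligand; competitive displacement; 18 h; scintillation read; DMSO negative control; 25 uM duplicates, then concentration series for actives.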

The target of test [3] is Estrogen receptor (Homo sapiens) (UniProt P03372). Description: NVS_NR_hER: NovaScreen (NVS) Nuclear Receptor Binding Assay for human Estrogen Receptor (ER) (AID 2283348). The method, boiled down: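 Cell-free MCF7-derived ER preparation, specific radioligand displaced by test compound, read by scintillation counting 18 h post-dosing. Duplicate single-point 25 uM screen, then concentration-response confirmation; DMSO baseline.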
Sequence of Estrogen receptor (Homo sapiens) (P03372 whole entry, looked up, the tested form may be a part): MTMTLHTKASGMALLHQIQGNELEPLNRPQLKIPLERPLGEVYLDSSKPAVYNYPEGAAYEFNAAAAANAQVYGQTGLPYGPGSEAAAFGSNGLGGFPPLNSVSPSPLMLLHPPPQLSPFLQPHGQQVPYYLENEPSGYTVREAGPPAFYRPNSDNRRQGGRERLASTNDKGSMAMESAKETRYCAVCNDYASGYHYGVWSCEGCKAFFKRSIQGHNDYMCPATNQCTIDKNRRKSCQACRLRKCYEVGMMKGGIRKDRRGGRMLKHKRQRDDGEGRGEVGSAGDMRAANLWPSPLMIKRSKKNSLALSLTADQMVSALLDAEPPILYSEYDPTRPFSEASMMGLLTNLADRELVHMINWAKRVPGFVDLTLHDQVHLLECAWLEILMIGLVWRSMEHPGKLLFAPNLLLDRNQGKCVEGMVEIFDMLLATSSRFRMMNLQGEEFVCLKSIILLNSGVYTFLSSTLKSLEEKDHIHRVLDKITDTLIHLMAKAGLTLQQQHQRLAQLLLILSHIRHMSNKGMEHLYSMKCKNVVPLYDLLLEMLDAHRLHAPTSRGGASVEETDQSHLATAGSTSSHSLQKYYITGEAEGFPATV

Test [4] deals with Bile acid receptor (Homo sapiens) (UniProt Q96RI1). Kind of test: NVS_NR_hFXR_Antagonist: NovaScreen (NVS) Nuclear Receptor Binding Assay for human Farnesoid X Receptor Antagonism (FXR) (AID 2283350). The method, boiled down: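 Antagonist-format time-resolved FRET binding assay with extracted human receptor protein, read 1 hour after compound addition. Compounds first screened at 25 uM in duplicate, then actives tested in concentration series, with loss of signal relative to DMSO.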
Sequence of Bile acid receptor (Homo sapiens) (Q96RI1 whole entry, looked up): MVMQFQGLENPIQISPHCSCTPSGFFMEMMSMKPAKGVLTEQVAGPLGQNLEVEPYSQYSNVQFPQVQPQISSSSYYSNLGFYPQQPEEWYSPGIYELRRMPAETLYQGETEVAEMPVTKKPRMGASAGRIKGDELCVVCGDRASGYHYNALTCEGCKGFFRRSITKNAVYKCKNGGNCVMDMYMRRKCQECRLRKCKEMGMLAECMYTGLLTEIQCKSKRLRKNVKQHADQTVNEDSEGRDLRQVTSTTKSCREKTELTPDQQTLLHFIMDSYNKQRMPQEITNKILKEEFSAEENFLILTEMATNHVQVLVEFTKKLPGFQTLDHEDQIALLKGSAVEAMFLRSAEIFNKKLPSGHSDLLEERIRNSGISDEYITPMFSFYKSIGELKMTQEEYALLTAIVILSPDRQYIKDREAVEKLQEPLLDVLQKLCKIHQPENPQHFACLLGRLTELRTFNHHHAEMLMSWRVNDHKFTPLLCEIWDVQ

For test [5], the target named is rat Gamma-Aminobutyric Acid Type A Receptor BDZ, alpha 6 site (GABARa6), Gabra6 (gene 29708) (UniProt P30191). Description: NVS_LGIC_rGABARa6: NovaScreen (NVS) Ligand-Gated Ion Channel Assay for rat Gamma-Aminobutyric Acid Type A Receptor BDZ, alpha 6 site (GABARa6) (AID 2283339). The method, boiled down: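 Actives from a 25 uM duplicate screen were retested in concentration series (max 50 uM). Specific radioligand displacement from rat cerebellar membranes was counted by filter-based scintillation at 1 h; DMSO served as baseline.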

In test [6] the target is Estrogen receptor (Homo sapiens) (UniProt P03372). Description: OT_ER_ERaERa_1440: Odyssey Thera (OT) 24-hour HEK293T Protein-Complementation Assay for Estrogen Receptor-alpha/-alpha Homodimer (AID 2283349).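 Note: hits raise fluorescence above DMSO for agonists and antagonists alike.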 In outline: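 HEK293T, stable ERα LBD (aa 310-547) homodimer PCA; 24 h compound exposure; mean fluorescence intensity (nuclear for agonists, nuclear plus cytoplasmic for antagonists) vs vehicle; positive fitting direction, DMSO baseline.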

Test [7] addresses T1, Estrogen receptor (Homo sapiens) + Estrogen receptor beta (Homo sapiens) (UniProt P03372+Q92731). Kind of test: OT_ER_ERaERb_1440: Odyssey Thera (OT) 24-hour HEK293T Protein-Complementation Assay for Estrogen Receptor-alpha/-beta Homodimer (AID 2283356).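 Note: heteromer of ER alpha and ER beta binding domains; hits raise reporter fluorescence and both agonists and antagonists give an increase.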 The method, boiled down: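 Stable HEK293T PCA line, ERα LBD 310-547 + ERβ LBD 263-489 fused to reporter fragments; 24 h treatment; fluorescence read by laser scanning cytometry; positive fitting direction relative to DMSO.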

The target of test [8] is Estrogen receptor beta (Homo sapiens) (UniProt Q92731). Description: OT_ER_ERbERb_0480: Odyssey Thera (OT) 8-hour HEK293T Protein-Complementation Assay for Estrogen Receptor-beta/-beta Homodimer (AID 2283357).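 Note: active means signal gain over DMSO baseline.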 The method, boiled down: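 ER-beta LBD homodimer PCA stably expressed in HEK293T; 8 h compound exposure, then formaldehyde fixation and Draq5 staining. Gain in nuclear/cytoplasmic fluorescence intensity versus DMSO vehicle, read on laser scanning cytometer.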
Sequence of Estrogen receptor beta (Homo sapiens) (Q92731 whole entry, looked up, the tested form may be a part): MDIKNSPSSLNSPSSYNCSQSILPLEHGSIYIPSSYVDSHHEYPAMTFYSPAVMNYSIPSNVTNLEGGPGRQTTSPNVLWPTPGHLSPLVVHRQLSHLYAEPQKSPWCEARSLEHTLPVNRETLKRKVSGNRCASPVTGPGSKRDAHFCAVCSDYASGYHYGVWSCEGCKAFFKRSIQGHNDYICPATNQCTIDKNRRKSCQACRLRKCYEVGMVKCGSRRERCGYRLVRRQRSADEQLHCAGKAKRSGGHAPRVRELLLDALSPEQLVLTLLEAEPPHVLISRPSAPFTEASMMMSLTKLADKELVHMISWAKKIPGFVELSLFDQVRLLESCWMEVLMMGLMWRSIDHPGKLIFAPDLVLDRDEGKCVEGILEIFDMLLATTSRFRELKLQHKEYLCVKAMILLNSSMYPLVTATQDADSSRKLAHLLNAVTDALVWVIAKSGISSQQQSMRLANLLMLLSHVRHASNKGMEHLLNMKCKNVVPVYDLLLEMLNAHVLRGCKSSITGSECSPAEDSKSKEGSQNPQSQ

Test [9] addresses T1, Estrogen receptor (Homo sapiens) + Estrogen receptor beta (Homo sapiens). Description: OT_ER_ERaERb_0480: Odyssey Thera (OT) 8-hour HEK293T Protein-Complementation Assay for Estrogen Receptor-alpha/-beta Heterodimer (AID 2283352). In outline:
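Compound added to HEK293T cells carrying split-reporter-tagged ER-alpha and ER-beta LBDs, incubated 8 hours, then imaged by laser scanning cytometer. Signal rise in nucleus, or nucleus and cytoplasm, over vehicle was fitted in the positive direction.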

Test [10] deals with Bile acid receptor (Homo sapiens) (UniProt Q96RI1). Kind of test: NVS_NR_hFXR_Agonist: NovaScreen (NVS) Nuclear Receptor Binding Assay for human Farnesoid X Receptor Agonism (FXR) (AID 2283347). The method, boiled down: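 Agonist-mode FXR assay read by time-resolved FRET 1 h after compound addition, using isolated human receptor protein without cells. Duplicate 25 uM single-point primary screen, concentration series for confirmed actives; DMSO as baseline.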

For test [11], the target named is rat Mineralocorticoid Receptor (MR), Nr3c2 (gene 25672) (UniProt P22199). Description: NVS_NR_rMR: NovaScreen (NVS) Nuclear Receptor Binding Assay for rat Mineralocorticoid Receptor (MR) (AID 2283355). In outline: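 Primary HTS ran in duplicate at a single 25 uM concentration, with concentration-series follow-up for actives. Receptor source: adrenalectomized rat brain supernatant, cell-free. Radioligand displacement read by scintillation at 24 h, relative to DMSO baseline.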

Test [12] concerns the target Androgen Receptor/SRC-1 Co-activator, AR (gene 367) (UniProt P10275). Kind of test: OT_AR_ARSRC1_0960: Odyssey Thera (OT) 16-hour HEK293T Protein-Complementation Assay for Androgen Receptor/SRC-1 Co-activator (AID 2283353).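 Note: actives raise the signal above DMSO so potency reflects increased AR and SRC-1 complex.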 In outline: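 Readout: 488 nm nuclear-to-cytoplasmic fluorescence ratio from imaging of at least 400 cells per image, 16 h post-dose. Reporter is Venus YFP complementation between AR and SRC-1 fusions, stably expressed in HEK293T; activity scored upward relative to DMSO.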

Test [13] shares this target. Description: OT_AR_ARSRC1_0480: Odyssey Thera (OT) 8-hour HEK293T Protein-Complementation Assay for Androgen Receptor/SRC-1 Co-activator (AID 2283354).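 Note: hits raise the complementation signal above DMSO so AC50 marks enhancers.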 The method, boiled down: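 Reconstituted split-Venus YFP signal from AR–SRC-1 interaction, read by imaging 8 h post-dose in stable HEK293T lines. The 488 nm nucleus-to-cytoplasm ratio (≥400 cells/image) was fitted upward against DMSO.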

Sequence of bovine Estrogen Receptor (ER), ESR1 (gene 407238) (P49884 whole entry, looked up): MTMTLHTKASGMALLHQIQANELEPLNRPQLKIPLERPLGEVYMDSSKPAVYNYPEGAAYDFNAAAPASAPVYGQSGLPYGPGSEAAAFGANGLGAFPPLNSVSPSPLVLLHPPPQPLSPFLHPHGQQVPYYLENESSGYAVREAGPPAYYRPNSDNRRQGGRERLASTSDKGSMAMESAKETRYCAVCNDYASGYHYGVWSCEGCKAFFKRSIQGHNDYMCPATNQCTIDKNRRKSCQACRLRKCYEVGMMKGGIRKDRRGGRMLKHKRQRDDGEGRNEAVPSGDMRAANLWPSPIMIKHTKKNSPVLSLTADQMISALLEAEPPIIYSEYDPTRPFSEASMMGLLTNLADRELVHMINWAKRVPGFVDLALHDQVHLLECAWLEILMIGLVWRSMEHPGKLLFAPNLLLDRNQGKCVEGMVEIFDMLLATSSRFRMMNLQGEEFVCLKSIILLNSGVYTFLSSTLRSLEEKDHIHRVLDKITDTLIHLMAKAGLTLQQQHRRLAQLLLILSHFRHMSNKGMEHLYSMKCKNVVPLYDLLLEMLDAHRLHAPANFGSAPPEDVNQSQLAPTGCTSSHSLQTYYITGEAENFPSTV
Sequence of human Constitutive Androstane Receptor (CAR), NR1I3 (gene 9970) (Q14994 whole entry, looked up): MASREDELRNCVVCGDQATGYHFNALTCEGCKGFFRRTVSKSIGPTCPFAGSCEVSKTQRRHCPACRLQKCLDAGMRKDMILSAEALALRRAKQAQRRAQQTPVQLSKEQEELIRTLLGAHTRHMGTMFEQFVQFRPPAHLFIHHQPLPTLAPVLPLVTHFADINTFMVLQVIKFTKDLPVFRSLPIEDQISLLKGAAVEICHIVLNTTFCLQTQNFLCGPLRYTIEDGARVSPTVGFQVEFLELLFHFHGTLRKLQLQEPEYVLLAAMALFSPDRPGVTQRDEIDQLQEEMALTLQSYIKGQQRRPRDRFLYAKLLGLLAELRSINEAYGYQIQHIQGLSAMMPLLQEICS
T1 sequence (P03372 whole entry, looked up, the tested form may be a part): as the sequence (P03372 whole entry, looked up, the tested form may be a part) above
T1 sequence (Q92731 whole entry, looked up, the tested form may be a part): as the sequence (Q92731 whole entry, looked up, the tested form may be a part) above
Sequence of Androgen Receptor/SRC-1 Co-activator, AR (gene 367) (P10275 whole entry, looked up, the tested form may be a part): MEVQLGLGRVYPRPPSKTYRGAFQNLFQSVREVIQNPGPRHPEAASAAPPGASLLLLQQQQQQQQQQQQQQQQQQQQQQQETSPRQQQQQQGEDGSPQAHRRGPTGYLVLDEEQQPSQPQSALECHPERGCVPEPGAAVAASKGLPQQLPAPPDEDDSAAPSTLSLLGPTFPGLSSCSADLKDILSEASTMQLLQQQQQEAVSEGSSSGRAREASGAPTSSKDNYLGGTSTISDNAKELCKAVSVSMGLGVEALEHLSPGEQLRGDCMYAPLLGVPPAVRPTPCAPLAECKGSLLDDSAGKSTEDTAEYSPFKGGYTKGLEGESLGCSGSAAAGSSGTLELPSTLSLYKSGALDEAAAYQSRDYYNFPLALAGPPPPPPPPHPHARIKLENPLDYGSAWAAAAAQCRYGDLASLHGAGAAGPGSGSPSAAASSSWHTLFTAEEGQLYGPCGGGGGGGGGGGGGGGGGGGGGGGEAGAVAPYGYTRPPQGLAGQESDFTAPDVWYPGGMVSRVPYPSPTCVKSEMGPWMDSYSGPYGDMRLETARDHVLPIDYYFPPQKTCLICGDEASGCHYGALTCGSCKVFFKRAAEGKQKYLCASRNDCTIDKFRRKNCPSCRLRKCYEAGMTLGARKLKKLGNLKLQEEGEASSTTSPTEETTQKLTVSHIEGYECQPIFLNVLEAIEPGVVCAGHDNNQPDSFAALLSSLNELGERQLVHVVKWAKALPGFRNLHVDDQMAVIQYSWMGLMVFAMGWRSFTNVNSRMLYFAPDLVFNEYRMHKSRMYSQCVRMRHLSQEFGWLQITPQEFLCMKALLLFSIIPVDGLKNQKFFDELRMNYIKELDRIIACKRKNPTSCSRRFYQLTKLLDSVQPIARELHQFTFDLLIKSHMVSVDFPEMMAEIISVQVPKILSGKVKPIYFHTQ

In the case of `CCOc1nc(NC)nc(NC(=O)NS(=O)(=O)c2ccccc2C(=O)OC)n1`, the outcome in test [1], in test [2], in [3] and in test [4] was inactive.

For the compound `O=C(Nc1ccccc1)Nc1cnns1`, the AC50 in test [5] was 3.68 µM (active). The result in [6], in test [7] and in test [8] was inactive.

`CC(C)N(C(=O)COc1nnc(C(F)(F)F)s1)c1ccc(F)cc1`: the compound was classed as inactive in test [6] and in test [8].

For the compound `N#CN`, the outcome in test [6], in test [9], in test [7] and in test [8] was inactive.

`COC(=O)c1ccccc1CS(=O)(=O)NC(=O)Nc1nc(OC)cc(OC)n1`: the outcome in test [2], in test [10] and in test [3] was inactive.

In the case of `COC(=O)c1ccccc1S(=O)(=O)NC(=O)N(C)c1nc(C)nc(OC)n1`, the result in test [2], in test [10], in test [3] and in test [11] was inactive.

For `COP(=O)(OC)OC=C(Cl)Cl`, the outcome in [3], in test [6], in test [9], in test [7] and in [8] was inactive.

Turning to `CC1(c2ccc(Oc3ccccc3)cc2)OC(=O)N(Nc2ccccc2)C1=O` (stereo not drawn), the compound was classed as inactive in test [6], in test [9], in test [7] and in [8]. In addition, in test [4], the AC50 is 10 µM (active).

As to `O=C(O)CCCOc1ccc(Cl)cc1Cl`, the call in test [1], in [12], in [13] and in [8] was inactive.

In the case of `CCC(C)Nc1c([N+](=O)[O-])cc(C(C)(C)C)cc1[N+](=O)[O-]` (stereo not drawn), the compound was called inactive in test [6] and in [8]. Moreover, the half-maximal activity concentration (AC50) in test [9] is 34.7 µM (active); in test [7], 69.9 µM (active).

Regarding `C#CCN1C(=O)COc2cc(F)c(N3C(=O)C4=C(CCCC4)C3=O)cc21`, the outcome in [6], in [12], in test [13] and in test [7] was inactive.

In the case of `COC(=O)c1ccccc1S(=O)(=O)NC(=O)Nc1nc(C)nc(OC)n1`, in test [4], the outcome was inactive.

With `O=C(NC(=O)c1c(F)cccc1F)Nc1ccc(OC(F)(F)C(F)OC(F)(F)F)c(Cl)c1` (stereo not drawn), the compound was called inactive in test [3], in test [6], in test [9], in [7] and in [8].

With `Cc1cc(C)nc(NC(=O)NS(=O)(=O)c2ccccc2C(=O)OC2COC2)n1`, the compound was classed as inactive in test [1] and in [10].

For the compound `CNC(=O)/C=C(\C)OP(=O)(OC)OC`, the compound was classed as inactive in test [1], in [6], in test [9], in test [7] and in test [8].

With `CCN(CC)C(=O)SCc1ccc(Cl)cc1`, the call in test [6] and in test [4] was inactive.

Turning to `Cc1[nH]c(=O)n(C(C)(C)C)c(=O)c1Cl`, the compound was classed as inactive in test [6], in [12] and in test [13].

Turning to `CCC(C)(NC(=O)c1cc(Cl)c(C)c(Cl)c1)C(=O)CCl` (stereo not drawn), the outcome in [6], in test [9], in test [7] and in [8] was inactive.

As to `CCC(C)(C)C(=O)OC1=C(c2ccc(Cl)cc2Cl)C(=O)OC12CCCCC2`, the call in test [6], in test [4], in [9], in test [13] and in test [7] was inactive. In test [12], the AC50 is 82.4 µM (active).

In the case of `CCCN(CCC)c1c([N+](=O)[O-])cc(C(F)(F)F)cc1[N+](=O)[O-]`, the compound was called inactive in test [1], in test [3], in test [6], in [12] and in test [13].

Regarding `CCc1ccc(C(=O)NN(C(=O)c2cc(C)cc(C)c2)C(C)(C)C)cc1`, the compound was called inactive in test [6], in [4], in test [7] and in [8].

Regarding `O=S1OCC2C(CO1)C1(Cl)C(Cl)=C(Cl)C2(Cl)C1(Cl)Cl` (stereo not drawn), the compound was classed as inactive in [1], in test [3] and in test [6]. Also, the concentration at half-maximal activity (AC50) in test [12] was 34.5 µM (active); in test [13], 31.8 µM (active).

Consider `CNC(=O)Oc1cccc(N=CN(C)C)c1`, for which the compound was classed as inactive in [6], in [9], in [7] and in test [8].

Turning to `Clc1ccccc1-c1nnc(-c2ccccc2Cl)nn1`, the outcome in [6], in test [9], in test [7] and in [8] was inactive.

As for `CN1CSC(=S)N(C)C1`, the outcome in test [1], in test [3], in test [6] and in test [8] was inactive. Further, the AC50 in test [4] was 9.27 µM (active).

Consider `CCOC1Oc2ccc(OS(C)(=O)=O)cc2C1(C)C` (stereo not drawn), for which the compound was called inactive in test [6], in [9], in test [12], in test [13], in test [7] and in [8].

As for `OCCOc1ccccc1`, the result in [10], in test [6], in [7] and in test [8] was inactive.
